Source: PubChem BioAssay (EPA / NIEHS)
Values joined by “and” are separate entries in the source; they are usually repeats but may differ in a detail not shown here. Identical values can stand only once. Results filed as inconclusive are left out. Some structures have more than one record in an assay (separate samples or runs), and their calls can disagree. Active and inactive are the calls of the source. The calls were made as follows, unless noted: active = hit-call score of the fitted dose curve at least 0.9, where 1 is the maximum; inactive = score below 0.9.

Key:
[1] = read-out: Interleukin-8 (IL8), CXCL8 (gene 3576); assay: BSK_3C_IL8: BioMAP Diversity Plus: 3C Assay for Interleukin-8 (IL8) Biomarker Activity (AID 2283020); conditions: primary human endothelial cells (HUVEC); actives raise or lower the signal
Summary of the method: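 Using DMSO-treated wells as the baseline, bidirectional curve fitting was applied to ELISA-measured IL-8 from human umbilical vein endothelial cultures sampled 24 h after compound addition.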

[2] = read-out: Monokine induced gamma interferon (MIG), CXCL9 (gene 4283); assay: BSK_3C_MIG: BioMAP Diversity Plus: 3C Assay for Monokine induced gamma interferon (MIG) Biomarker Activity (AID 2283021); conditions: primary human endothelial cells (HUVEC); actives raise or lower the signal;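 as to AC50: MIG protein level measured by immunoassay in the treated endothelial cultures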
Summary of the method: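 ELISA-measured MIG in dosed HUVEC 3C cultures at 24 h, analysed by bidirectional fitting with DMSO defining baseline activity.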

[3] = BSK_3C_SRB: Viability Assessment in the BioMAP Diversity Plus: 3C Assay (AID 2283023); conditions: primary human endothelial cells (HUVEC);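 also: fitted both ways against DMSO so a hit may be signal rise or drop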
Summary of the method: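 Human umbilical vein endothelial cells in the 3C system, treated 24 h. Total protein measured by 0.1% sulforhodamine B staining after 10% TCA fixation, read at 560 nm; bidirectional fit versus DMSO.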

[4] = read-out: Matrix Metallopeptidase 1 (MMP1), MMP1 (gene 4312); assay: BSK_BE3C_MMP1: BioMAP Diversity Plus: BE3C Assay for Matrix Metallopeptidase 1 (MMP1) Biomarker Activity (AID 2283024); conditions: primary human bronchial epithelial cells; actives raise or lower the signal
Summary of the method: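 In this multiplexed primary-cell system, human bronchial epithelium received chemicals for 24 h before an ELISA for MMP1. Values reflect bidirectional fits normalised to the DMSO baseline.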

[5] = BSK_3C_Vis: BioMAP Diversity Plus: 3C Assay for Morphology Visualization (AID 2283025); conditions: primary human endothelial cells (HUVEC);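 also: fitted both ways so gain or loss versus DMSO counts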;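 as to AC50: light microscopy image of cell morphology used as background control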
Summary of the method: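 Light-microscopy morphology readout, 24 h exposure, human primary umbilical vein endothelium; analysed relative to DMSO with bidirectional fitting.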

[6] = read-out: Pselectin, SELP (gene 6403); assay: BSK_4H_Pselectin: BioMAP Diversity Plus: 4H Assay for Pselectin Biomarker Activity (AID 2283026); conditions: primary human endothelial cells (HUVEC); actives raise or lower the signal
Summary of the method: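 Bidirectional fits against DMSO gave the endpoint. Cells: primary human umbilical vein endothelium, chemical-treated for 24 h before ELISA detection of P-selectin.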

[7] = BSK_4H_SRB: Viability Assessment in the BioMAP Diversity Plus: 4H Assay (AID 2283027); conditions: primary human endothelial cells (HUVEC);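 also: cells exposed to compound for 24 h before staining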;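 as to AC50: curves fitted both ways versus DMSO so AC50 may be loss or gain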
Summary of the method: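 Cytotoxicity read-out in primary human endothelial cells: after 24 h compound exposure, cells were TCA-fixed (10%), stained with 0.1% SRB and absorbance taken at 560 nm. Values fitted in both directions relative to DMSO.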

[8] = BSK_BE3C_SRB: Viability Assessment in the BioMAP Diversity Plus: BE3C Assay (AID 2283028); conditions: primary human bronchial epithelial cells;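 as to AC50: fitted both ways so AC50 may mark signal gain or loss versus DMSO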
Summary of the method: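 Human bronchial epithelial primary cells in confluent culture, 24 h after chemical dosing; total protein by 0.1% SRB staining after 10% TCA fixation, read at 560 nm. Bidirectional fitting versus DMSO baseline.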

[9] = read-out: Thrombomodulin, THBD (gene 7056); assay: BSK_3C_Thrombomodulin: BioMAP Diversity Plus: 3C Assay for Thrombomodulin Biomarker Activity (AID 2283029); conditions: primary human endothelial cells (HUVEC); actives raise or lower the signal
Summary of the method: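 In a multiplexed primary-cell system, human umbilical vein endothelium received chemical and was assayed 24 h later for thrombomodulin by ELISA. Parallel cultures were SRB-stained (0.1% SRB after 10% TCA fixation, read at 560 nm) to flag cytotoxicity.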

[10] = read-out: Urokinase-type plasminogen activator receptor (uPAR), PLAUR (gene 5329); assay: BSK_4H_uPAR: BioMAP Diversity Plus: 4H Assay for Urokinase-type plasminogen activator receptor (uPAR) Biomarker Activity (AID 2283030); conditions: primary human endothelial cells (HUVEC); actives raise or lower the signal
Summary of the method: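 Human umbilical vein endothelial cells in the 4H system, 24 h after chemical dosing. Cell-surface uPAR measured by ELISA, fitted in both directions versus DMSO; cytotoxicity checked by SRB total protein in parallel cultures.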

[11] = read-out: Vascular endothelial growth factor receptor 2 (Homo sapiens) (UniProt P35968); assay: BSK_4H_VEGFRII: BioMAP Diversity Plus: 4H Assay for Vascular endothelial growth factor receptor 2 (VEGFR2) Biomarker Activity (AID 2283031); conditions: primary human endothelial cells (HUVEC); actives raise or lower the signal
Summary of the method: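 Primary human umbilical vein endothelial cells (4H system), 24 h exposure; cell-surface VEGFR2 measured by ELISA. Bidirectional fitting versus DMSO; cytotoxicity checked in parallel by SRB total-protein staining.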

[12] = read-out: Human Leukocyte Antigen - DR isotype (HLADR), HLA-DRA (gene 3122); assay: BSK_BE3C_HLADR: BioMAP Diversity Plus: BE3C Assay for Human Leukocyte Antigen - DR isotype (HLADR) Biomarker Activity (AID 2283032); conditions: primary human bronchial epithelial cells; actives raise or lower the signal
Summary of the method: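 BioMAP BE3C format: human bronchial epithelium, 24 h compound treatment, ELISA detection of HLA-DR, with bidirectional analysis relative to DMSO.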

[13] = read-out: Vascular cell adhesion molecule 1 (VCAM1), VCAM1 (gene 7412); assay: BSK_4H_VCAM1: BioMAP Diversity Plus: 4H Assay for Vascular cell adhesion molecule 1 (VCAM1) Biomarker Activity (AID 2283033); conditions: primary human endothelial cells (HUVEC); actives raise or lower the signal
Summary of the method: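 In this human endothelial (HUVEC) system, biomarker ELISA was run 24 h after compound addition, and total protein in parallel wells was assessed by SRB at 560 nm; DMSO served as negative control.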

[14] = read-out: Interferon-gamma inducible Protein 10 (IP10), CXCL10 (gene 3627); assay: BSK_BE3C_IP10: BioMAP Diversity Plus: BE3C Assay for Interferon-gamma inducible Protein 10 (IP10) Biomarker Activity (AID 2283034); conditions: primary human bronchial epithelial cells; actives raise or lower the signal
Summary of the method: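 BE3C cells (human bronchial epithelial, primary); 24 h exposure; ELISA for IP-10; DMSO-referenced bidirectional fit.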

[15] = read-out: Monokine induced gamma interferon (MIG), CXCL9 (gene 4283); assay: BSK_BE3C_MIG: BioMAP Diversity Plus: BE3C Assay for Monokine induced gamma interferon (MIG) Biomarker Activity (AID 2283035); conditions: primary human bronchial epithelial cells; actives raise or lower the signal
Summary of the method: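 ELISA quantified MIG after 24 h exposure of primary bronchial epithelial cultures, analysed in both directions relative to DMSO. Cytotoxicity tracked in parallel cultures by sulforhodamine B staining.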

[16] = read-out: Transforming growth factor beta 1 (TGFb1), TGFB1 (gene 7040); assay: BSK_BE3C_TGFb1: BioMAP Diversity Plus: BE3C Assay for Transforming growth factor beta 1 (TGFb1) Biomarker Activity (AID 2283036); conditions: primary human bronchial epithelial cells; actives raise or lower the signal
Summary of the method: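 TGF-b1 measured via ELISA, 24 h after chemical dosing of human bronchial epithelial cells (BE3C). Overt cytotoxicity assessed in parallel by SRB (0.1%, TCA-fixed, 560 nm); analysis bidirectional relative to DMSO.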

[17] = read-out: Plasminogen activator inhibitor-1 (PAI1), SERPINE1 (gene 5054); assay: BSK_BE3C_PAI1: BioMAP Diversity Plus: BE3C Assay for Plasminogen activator inhibitor-1 (PAI1) Biomarker Activity (AID 2283037); conditions: primary human bronchial epithelial cells; actives raise or lower the signal
Summary of the method: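 In this multiplexed primary-cell system, bronchial epithelial cells receive test chemical and are sampled at 24 h. PAI-1 is read by ELISA, with DMSO serving as negative control for bidirectional fitting.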

[18] = read-out: urokinase plasminogen activator (uPA), PLAU (gene 5328); assay: BSK_BE3C_uPA: BioMAP Diversity Plus: BE3C Assay for urokinase plasminogen activator (uPA) Biomarker Activity (AID 2283038); conditions: primary human bronchial epithelial cells; actives raise or lower the signal
Summary of the method: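 Primary human bronchial epithelial cells, uPA measured by ELISA 24 h after dosing. Bidirectional change relative to DMSO; cytotoxicity checked in parallel cultures by sulforhodamine B total-protein staining.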

[19] = biological target: human Vitamin D Receptor (VDR), VDR (gene 7421) (UniProt P11473); assay: ATG_VDR_TRANS: Attagene TRANS-FACTORIAL HepG2 Assay for human Vitamin D Receptor (VDR) (AID 2283022; active = hit-call score of the fitted dose curve at least 0.9, where 1 is the maximum)
Chain of human Vitamin D Receptor (VDR), VDR (gene 7421) (P11473 whole entry, looked up, the tested form may be a part): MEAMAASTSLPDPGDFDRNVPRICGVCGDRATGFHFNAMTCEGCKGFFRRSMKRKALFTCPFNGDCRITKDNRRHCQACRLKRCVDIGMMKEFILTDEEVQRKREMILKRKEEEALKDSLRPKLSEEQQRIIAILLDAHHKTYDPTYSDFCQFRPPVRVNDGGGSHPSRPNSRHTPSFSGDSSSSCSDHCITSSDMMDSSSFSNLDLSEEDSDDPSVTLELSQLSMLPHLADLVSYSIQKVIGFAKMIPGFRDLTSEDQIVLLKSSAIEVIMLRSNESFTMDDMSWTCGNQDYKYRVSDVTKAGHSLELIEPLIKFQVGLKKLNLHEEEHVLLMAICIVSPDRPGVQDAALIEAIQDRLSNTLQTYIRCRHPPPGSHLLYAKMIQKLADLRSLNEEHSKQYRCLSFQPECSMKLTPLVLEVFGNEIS
Summary of the method: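 HepG2 cells were transiently transfected with GAL4-UAS reporter units and a chimeric VDR-Gal4 construct, then dosed for 24 hours. Reporter mRNA was quantified by RT-PCR, fluorescent labeling, HpaI digestion and capillary electrophoresis; gain of signal analysed vs DMSO.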

Measured: AC50

CCOC(=O)C=Cc1ccccc1
not listed: [19]
inactive: all other assays above

c1ccc2c(c1)-c1ccc3ccc4cccc5cc-2c1c3c45
active: [5] 4.52 µM | [10] 10 µM | [12] 2.57 µM | [13] 3.53 µM
not listed: [11]
inactive: all other assays above

CC/C(=C(\c1ccccc1)c1ccc(OCCN(C)C)cc1)c1ccccc1
inactive: [9]
active: [1] 8.78 µM and 8.48 µM | [2] 10.4 µM and 9.73 µM | [3] 5.32 µM and 6.55 µM | [4] 10.1 µM and 12.3 µM | [5] 4.76 µM and 5.36 µM | [6] 7.7 µM and 8.24 µM | [7] 6.19 µM and 8.06 µM | [8] 4.81 µM and 5.24 µM | [9] 12.6 µM | [10] 5.66 µM and 7.14 µM | [12] 9.68 µM and 9.06 µM | [13] 8.4 µM and 8.08 µM | [14] 10.3 µM and 9.01 µM | [15] 12.1 µM and 11.1 µM | [16] 9.23 µM and 20 µM | [17] 11.5 µM and 11.7 µM | [18] 9.63 µM and 7.45 µM

CCC(=O)OCC=Cc1ccccc1
not listed: [11] | [19]
inactive: all other assays above

O=C(O)C(F)(F)OC(F)(F)C(F)(F)OC(F)(F)C(F)(F)C(F)(F)C(F)(F)F
inactive: [1] | [2] | [3] | [6] | [7] | [8] | [9] | [10] | [13] | [15] | [17] | [18]
active: [3] 46 µM | [4] 19.9 µM and 21.3 µM | [12] 21.2 µM and 13.3 µM | [14] 46.8 µM and 41.4 µM

NC(=O)c1c(Cl)cccc1Cl
not listed: [11] | [19]
inactive: all other assays above
